Source: PubChem BioAssay (NCATS)
Where “and” joins values, the source holds several entries; their conditions need not be identical. Identical values can stand only once. Results filed as inconclusive are left out. Calls of active or inactive are those of the source. Unless noted, the call rests on the fitted dose curve; in most records, active means well fitted curve in the direction sought with a large enough effect; inconclusive means small, poorly fitted or top-dose-only effect, or another doubt; inactive means no such curve, though single readings can be large; an effect the other way counts as inactive or inconclusive. Numbered stars: 1 amine (or outer) side, 2 acyl side, 3 side chain; on linkers, the order of the positions; unused ones are H or OH. Bridge positions count the residues as written; N and C are the ends. Square brackets hold non-standard residues; d marks the D form. Peptide text beside a SMILES is read from it. I, II: the chains in the order shown. Actinocin(9to1) = Cc1c2oc3c(C)ccc(C(=O)[*:1])c3nc-2c(C(=O)[*:2])c(N)c1=O; NMeV = CN[C@H](C(=O)O)C(C)C; Sar = CNCC(=O)O

Columns and labels:
[1] = target: Flap endonuclease 1 (Homo sapiens) (UniProt P39748); experiment: qHTS Validation Assay for the Inhibitors of Human Flap endonuclease 1 (FEN1) (AID 488816); further: potency means the concentration at half of the fitted maximal effect
Chain of Flap endonuclease 1 (Homo sapiens) (P39748 whole entry, looked up): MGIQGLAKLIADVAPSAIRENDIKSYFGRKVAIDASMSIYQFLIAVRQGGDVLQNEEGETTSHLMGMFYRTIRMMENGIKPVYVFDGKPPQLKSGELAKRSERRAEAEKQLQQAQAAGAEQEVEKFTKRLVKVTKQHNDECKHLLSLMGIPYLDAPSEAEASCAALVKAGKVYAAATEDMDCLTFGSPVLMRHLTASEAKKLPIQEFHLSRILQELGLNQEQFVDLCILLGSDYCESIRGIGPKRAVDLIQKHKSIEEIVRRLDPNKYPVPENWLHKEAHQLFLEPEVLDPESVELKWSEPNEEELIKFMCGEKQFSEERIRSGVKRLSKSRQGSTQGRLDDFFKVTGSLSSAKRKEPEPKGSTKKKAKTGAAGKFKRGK
Procedure, shortened: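 Steps: add FEN1 (10 nM reagent) or buffer only; pin compounds; hold 15 min at room temperature; start with substrate, 50 nM final; read at 0 and 15 min; correct, normalize and fit a four-parameter Hill curve.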

[2] = target: Methanococcus maripaludis chaperonin (MmCpn) (UniProt Q6LX38); experiment: High-Throughput Screening for Modulators of Cytosolic Chaperonin Activity: MmCpn Primary Screen (AID 488978);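 further: 50 nM MmCpn enzyme hydrolysing 30 µM ATP at 37 °C; 0% is about no effect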
Chain of Methanococcus maripaludis chaperonin (MmCpn) (Q6LX38 1-543): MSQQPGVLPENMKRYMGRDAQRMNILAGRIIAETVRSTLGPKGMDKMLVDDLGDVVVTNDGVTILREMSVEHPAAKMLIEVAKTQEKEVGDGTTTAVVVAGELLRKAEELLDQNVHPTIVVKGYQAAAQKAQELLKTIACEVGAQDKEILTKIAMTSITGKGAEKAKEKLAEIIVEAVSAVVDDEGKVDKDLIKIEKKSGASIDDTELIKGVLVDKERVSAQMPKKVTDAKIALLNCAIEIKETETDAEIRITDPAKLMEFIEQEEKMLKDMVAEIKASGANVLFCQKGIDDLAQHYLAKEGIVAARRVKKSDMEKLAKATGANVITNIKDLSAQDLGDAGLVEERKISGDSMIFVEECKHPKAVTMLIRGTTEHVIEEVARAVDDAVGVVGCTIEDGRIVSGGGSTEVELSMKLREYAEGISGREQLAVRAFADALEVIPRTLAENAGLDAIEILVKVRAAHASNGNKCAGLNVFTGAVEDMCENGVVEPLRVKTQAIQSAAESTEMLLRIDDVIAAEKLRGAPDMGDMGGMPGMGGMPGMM
Procedure, shortened: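 MmCpn at 50 nM final was preincubated 5 min at RT with compound. ATP was then added at 30 uM final for 10 min at 37 C. ADP formed was detected by Transcreener HTRF (665/590 nm).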

[3] = target: Transient receptor potential cation channel subfamily V member 1 (Homo sapiens) (UniProt Q8NER1); experiment: HTS Assay for Compounds that Act as Enhancers of the Vanilloid Receptor 1 (AID 488979); further: 0% is about no effect
Chain of Transient receptor potential cation channel subfamily V member 1 (Homo sapiens) (Q8NER1 whole entry, looked up): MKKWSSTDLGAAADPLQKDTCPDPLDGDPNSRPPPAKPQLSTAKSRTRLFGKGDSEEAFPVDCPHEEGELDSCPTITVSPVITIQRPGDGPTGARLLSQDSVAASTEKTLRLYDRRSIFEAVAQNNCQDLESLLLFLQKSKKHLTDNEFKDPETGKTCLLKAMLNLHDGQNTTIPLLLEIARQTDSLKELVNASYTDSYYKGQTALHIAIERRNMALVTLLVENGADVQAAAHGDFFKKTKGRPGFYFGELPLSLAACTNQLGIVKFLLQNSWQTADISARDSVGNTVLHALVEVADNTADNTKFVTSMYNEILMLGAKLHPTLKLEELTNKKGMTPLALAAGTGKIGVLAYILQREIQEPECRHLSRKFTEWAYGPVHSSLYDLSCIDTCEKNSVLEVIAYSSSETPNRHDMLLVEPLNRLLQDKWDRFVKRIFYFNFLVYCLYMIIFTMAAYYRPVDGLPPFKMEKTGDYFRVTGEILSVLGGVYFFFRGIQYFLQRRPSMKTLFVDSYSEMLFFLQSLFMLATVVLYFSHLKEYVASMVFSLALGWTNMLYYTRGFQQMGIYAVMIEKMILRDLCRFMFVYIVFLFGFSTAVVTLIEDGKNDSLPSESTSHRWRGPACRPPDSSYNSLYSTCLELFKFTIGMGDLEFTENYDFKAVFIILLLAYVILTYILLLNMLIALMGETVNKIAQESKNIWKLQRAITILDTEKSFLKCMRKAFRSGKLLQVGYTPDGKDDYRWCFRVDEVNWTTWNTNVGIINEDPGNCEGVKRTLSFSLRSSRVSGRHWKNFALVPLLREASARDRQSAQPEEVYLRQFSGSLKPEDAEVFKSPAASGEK
Procedure, shortened: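 TRPV1-expressing cells loaded with Fluo-8 calcium dye; compounds added and calcium influx read kinetically for 3 min (agonist phase), then capsaicin at EC20 added and read 2 min more for enhancement. Fluorescence ex 480/em 520 nm.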

[4] = target: D(1A) dopamine receptor (Homo sapiens) (UniProt P21728); experiment: HTS Assay for Allosteric Agonists of the Human D1 Dopamine Receptor: Primary Screen for Agonists (AID 488981); further: 0% is about no effect
Chain of D(1A) dopamine receptor (Homo sapiens) (P21728 whole entry, looked up): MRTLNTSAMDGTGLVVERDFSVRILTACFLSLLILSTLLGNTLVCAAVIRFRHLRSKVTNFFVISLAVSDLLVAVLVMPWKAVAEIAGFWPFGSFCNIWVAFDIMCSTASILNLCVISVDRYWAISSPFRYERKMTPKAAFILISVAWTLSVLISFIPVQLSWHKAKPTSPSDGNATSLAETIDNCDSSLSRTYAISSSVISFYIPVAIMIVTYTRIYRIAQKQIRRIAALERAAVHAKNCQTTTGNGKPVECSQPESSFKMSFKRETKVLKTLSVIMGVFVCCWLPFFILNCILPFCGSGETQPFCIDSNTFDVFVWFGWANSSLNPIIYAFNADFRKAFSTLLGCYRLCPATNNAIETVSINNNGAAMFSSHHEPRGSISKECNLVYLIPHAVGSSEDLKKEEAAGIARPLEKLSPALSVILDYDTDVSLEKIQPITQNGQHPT
Procedure, shortened: (§1)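 Tetracycline-induced HEK293 T-REx cells force-coupled to calcium signalling were incubated overnight at 30 C and dye-loaded at room temperature. Calcium flux over 180 s after compound addition flagged agonists; a further 180 s read after EC20 dopamine flagged potentiators.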

[5] = target: D(1A) dopamine receptor (Homo sapiens) (UniProt P21728); experiment: HTS Assay for Allosteric Agonists of the Human D1 Dopamine Receptor: Primary Screen for Antagonists (AID 488983);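 further: calcium flux response to an EC80 dopamine challenge measured with no-wash dye; nearly all actives have a fitted effect of over 65% in size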; further: potency means the concentration at half of the fitted maximal effect
Procedure, shortened: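 Calcium-flux read-out in inducible HEK293 T-REx cells expressing D1, dye-loaded 30–90 min at room temperature. Kinetic reads: 180 s after compound (agonist phase), then 180 s after an EC80 dopamine challenge.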

[6] = target: ATPase family AAA domain-containing protein 5 (Homo sapiens) (UniProt Q96QE3); experiment: Validation screen for small molecules that inhibit ELG1-dependent DNA repair in human embryonic kidney (HEK293T) cells expressing luciferase-tagged ELG1 (AID 493107);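 further: series mostly up to about 46 µM; on the % scale 0 is the no-effect control and ±100 the full control effect; inhibitors lower the ELG1-luciferase luminescence signal; nearly all actives have a fitted effect of over 70% in size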
Procedure, shortened: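 Luciferase read-out, ONE-Glo, 30 min at room temperature, follows 16 h co-exposure at 37 C of compound and the DNA-damaging agent 5-fluorouridine. Cells: HEK293T with ELG1-luciferase fusion, 2,000 per well, DMSO as vehicle.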

[7] = target: Thyrotropin-releasing hormone receptor (Homo sapiens) (UniProt P34981); experiment: qHTS for Small Molecule Agonists and Allosteric Enhancers of Human TRH Receptor: Validation Screen for Agonists (AID 493127;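 active means calcium activation more than 3 SD above the typical response in the agonist read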;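 further: intracellular calcium rise by fluo-8 fluorescence before TRH EC20 addition; 0% is about no effect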); conditions: TRH receptor agonist cell assay; at 2 µM; stronger effect = higher value
Procedure, shortened: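 Compound-evoked intracellular calcium release in fluo-8-loaded TRHR cells, read kinetically on FDSS (Ex 480/Em 530, 1 s/cycle) after 23 nL pintool transfer. Agonist phase preceded 10 nM TRH EC20 addition.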

[8] = qHTS for Inhibitors of Cell Surface uPA Generation: Validation Assay (AID 493164);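 further: RAW 264.7 macrophage cells exposed to compound for 18 h; 0% is about no effect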
Procedure, shortened: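 ATP-Lite luminescence read-out: ATP remains high when uPA activity-dependent LF translocation into the cytoplasm is blocked. RAW 264.7 cells, 18 h compound exposure at 37 C; 7-point titration, 2.45 nM to 38.3 uM final.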

[9] = target: Galactokinase (Homo sapiens) (UniProt P51570); experiment: qHTS Validation Assay for Inhibitors of Human Galactokinase (GALK) (AID 493189); further: 0% is about no effect
Chain of Galactokinase (Homo sapiens) (P51570 whole entry, looked up): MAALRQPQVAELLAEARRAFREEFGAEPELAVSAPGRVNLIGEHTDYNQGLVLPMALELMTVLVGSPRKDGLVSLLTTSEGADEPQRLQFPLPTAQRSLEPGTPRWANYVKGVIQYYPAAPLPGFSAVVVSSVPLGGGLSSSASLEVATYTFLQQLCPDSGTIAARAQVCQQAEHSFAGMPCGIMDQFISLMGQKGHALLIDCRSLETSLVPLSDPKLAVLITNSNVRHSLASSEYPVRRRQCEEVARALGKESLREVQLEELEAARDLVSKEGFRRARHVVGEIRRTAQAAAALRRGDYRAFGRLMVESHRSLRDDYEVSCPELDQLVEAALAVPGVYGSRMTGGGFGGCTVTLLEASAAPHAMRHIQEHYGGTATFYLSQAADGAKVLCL
Procedure, shortened: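 GALK (5 nM) with 35 uM ATP and 100 uM galactose in HEPES pH 8.0 with MgCl2, NaCl, DTT and BSA. Reaction ran 1 h at room temperature. Residual ATP read by Kinase-Glo Plus luminescence.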

[10] = Validation screen for small molecules that induce DNA re-replication in SW480 colon adenocarcinoma cells (AID 504364); further: 0% is about no effect
Procedure, shortened: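 Image-based DNA content read-out: Hoechst stain 40 min, total nuclear fluorescence intensity (ex 405 nm, em 500-530 nm) after 48 h compound exposure of 250 SW480 cells/well at 37 C, 5% CO2, versus DMSO vehicle.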

[11] = target: Peptidyl-prolyl cis-trans isomerase NIMA-interacting 1 (Homo sapiens) (UniProt Q13526); experiment: qHTS Validation Assay to Find Inhibitors of Pin1 (AID 504536; active means well fitted inhibition curve with a large enough effect in the polarisation, with a control signal flat, not every such curve was filed as active; the % refers to the polarisation;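 further: 0% = full Pin1 enzyme wells and -100% = no-enzyme wells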)
Chain of Peptidyl-prolyl cis-trans isomerase NIMA-interacting 1 (Homo sapiens) (Q13526 whole entry, looked up): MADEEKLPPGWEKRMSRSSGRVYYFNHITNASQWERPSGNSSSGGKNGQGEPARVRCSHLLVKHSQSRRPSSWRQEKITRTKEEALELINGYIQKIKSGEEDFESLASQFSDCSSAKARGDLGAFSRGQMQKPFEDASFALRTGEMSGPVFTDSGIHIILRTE
Procedure, shortened: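 Fluorescence polarization competition: compounds (titration) displace HiFluor-488-labeled Pin1-1b peptide from Pin1 (0.3 uM final) in pH 7.5 HEPES buffer with DTT, 10 min at room temperature; %Activity normalized to no-enzyme wells, curves fitted.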

[12] = target: Phosphoglycerate kinase, glycosomal (Trypanosoma brucei brucei) (UniProt P07378); experiment: qHTS Validation Assay to Find Inhibitors of Phosphoglycerate Kinase (AID 504547);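 further: control wells lack PGK and mark full inhibition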
Procedure, shortened: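 In TEA buffer (100mM, pH 7.6) containing 5mM MgCl2 and 0.01% Tween-20, the GAPDH-coupled PGK reaction proceeded for 60 minutes at room temperature before a single luminescence reading using Kinase-Glo Plus.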

[13] = target: phosphoglycerate mutase (Leishmania major) (UniProt Q4Q090); experiment: qHTS Validation Assay to Find Inhibitors of Phosphoglycerate Mutase (AID 504548); further: series mostly up to about 58 µM; on the % scale 0 is the no-effect control and ±100 the full control effect
Chain of phosphoglycerate mutase (Leishmania major) (Q4Q090 1-553): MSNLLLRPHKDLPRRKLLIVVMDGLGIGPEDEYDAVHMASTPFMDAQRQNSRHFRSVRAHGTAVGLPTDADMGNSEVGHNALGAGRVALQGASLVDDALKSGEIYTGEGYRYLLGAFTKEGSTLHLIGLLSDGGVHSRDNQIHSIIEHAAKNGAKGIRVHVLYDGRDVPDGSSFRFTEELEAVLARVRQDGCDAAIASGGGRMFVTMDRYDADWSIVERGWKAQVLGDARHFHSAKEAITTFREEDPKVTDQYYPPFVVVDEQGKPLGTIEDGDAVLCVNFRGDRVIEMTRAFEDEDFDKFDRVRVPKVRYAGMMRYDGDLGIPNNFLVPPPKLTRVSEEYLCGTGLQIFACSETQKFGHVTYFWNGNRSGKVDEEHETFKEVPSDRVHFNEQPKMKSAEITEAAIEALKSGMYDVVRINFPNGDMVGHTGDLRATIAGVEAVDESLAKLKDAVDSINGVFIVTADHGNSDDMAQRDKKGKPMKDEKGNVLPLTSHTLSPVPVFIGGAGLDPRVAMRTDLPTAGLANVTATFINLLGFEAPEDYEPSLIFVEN
Procedure, shortened: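 Luminescent end-point read-out via Kinase-GloPlus after a 10-minute development. Reaction: 1.25nM Leishmania major PGAM with substrate and compound, 45 minutes at room temperature in TEA buffer (pH 7.6) with MgCl2 and Tween-20.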

[14] = Inducers of the Endoplasmic Reticulum Stress Response (ERSR) in human glioma: Validation (AID 504836); further: 0% is about no effect
Procedure, shortened: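 Stably transfected U87-MG human glioma cells carrying a GRP78-based luminescent sensor were seeded at 1000 cells/well, pin-dosed with compounds and incubated 16 h. Luciferase reagent was then added, and end-point luminescence was read after 10 min at room temperature.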

[15] = target: Ubiquitin carboxyl-terminal hydrolase 1 (Homo sapiens) (UniProt O94782); experiment: Inhibitors of USP1/UAF1: Pilot qHTS (AID 504865); further: nearly all actives have a fitted effect of over 35% in size; further: potency means the concentration at half of the fitted maximal effect
Procedure, shortened: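 USP1/UAF1 complex at 1 nM preincubated 15 min at room temperature with compound, then Ub-Rho substrate added at 150 nM final. Fluorescence (480/540 nm) read kinetically in 50 mM HEPES pH 7.8, 0.5 mM EDTA, 1 mM TCEP, 0.1 mg/ml BSA, 0.01% Tween-20.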

[16] = target: ATP-dependent 6-phosphofructokinase (Trypanosoma brucei brucei) (UniProt O15648); experiment: qHTS Assay to Find Inhibitors of T. brucei phosphofructokinase: hit validation (AID 492961);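 further: luminescence reports ADP formed as PFK phosphorylates fructose-6-phosphate with ATP; series mostly up to about 51 µM; on the % scale 0 is the no-effect control and ±100 the full control effect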
Chain of ATP-dependent 6-phosphofructokinase (Trypanosoma brucei brucei) (O15648 whole entry, looked up): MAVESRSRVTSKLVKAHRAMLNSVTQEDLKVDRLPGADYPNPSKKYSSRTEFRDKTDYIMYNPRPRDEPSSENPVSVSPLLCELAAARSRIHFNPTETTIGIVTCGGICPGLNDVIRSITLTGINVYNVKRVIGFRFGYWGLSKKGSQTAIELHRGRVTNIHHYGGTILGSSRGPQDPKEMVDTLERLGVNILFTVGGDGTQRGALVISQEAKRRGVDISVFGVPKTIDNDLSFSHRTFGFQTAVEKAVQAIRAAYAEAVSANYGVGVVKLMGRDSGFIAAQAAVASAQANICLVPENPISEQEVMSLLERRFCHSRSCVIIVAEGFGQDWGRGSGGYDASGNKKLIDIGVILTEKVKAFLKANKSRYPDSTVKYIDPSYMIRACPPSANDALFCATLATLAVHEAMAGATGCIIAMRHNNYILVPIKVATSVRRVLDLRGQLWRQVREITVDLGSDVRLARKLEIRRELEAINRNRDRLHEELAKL
Procedure, shortened: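 Percent activity derived from corrected luminescence, normalized between 0x and 1x enzyme controls, then fitted to concentration-response curves. Conditions: 1.25 nM PFK, 0.1 mM ATP, 0.5 mM F6P, 45 min RT.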

[17] = target: M-phase phosphoprotein 8 (Homo sapiens) (UniProt Q99549); experiment: qHTS Validation Assay for Inhibitors for MPP8 Chromodomain Interactions with Methylated Histone Tails (AID 488949); further: top concentration of the series differs between compounds; on the % scale 0 is the no-effect control and ±100 the full control effect; nearly all actives have a fitted effect of over 55% in size
Chain of M-phase phosphoprotein 8 (Homo sapiens) (Q99549 whole entry, looked up): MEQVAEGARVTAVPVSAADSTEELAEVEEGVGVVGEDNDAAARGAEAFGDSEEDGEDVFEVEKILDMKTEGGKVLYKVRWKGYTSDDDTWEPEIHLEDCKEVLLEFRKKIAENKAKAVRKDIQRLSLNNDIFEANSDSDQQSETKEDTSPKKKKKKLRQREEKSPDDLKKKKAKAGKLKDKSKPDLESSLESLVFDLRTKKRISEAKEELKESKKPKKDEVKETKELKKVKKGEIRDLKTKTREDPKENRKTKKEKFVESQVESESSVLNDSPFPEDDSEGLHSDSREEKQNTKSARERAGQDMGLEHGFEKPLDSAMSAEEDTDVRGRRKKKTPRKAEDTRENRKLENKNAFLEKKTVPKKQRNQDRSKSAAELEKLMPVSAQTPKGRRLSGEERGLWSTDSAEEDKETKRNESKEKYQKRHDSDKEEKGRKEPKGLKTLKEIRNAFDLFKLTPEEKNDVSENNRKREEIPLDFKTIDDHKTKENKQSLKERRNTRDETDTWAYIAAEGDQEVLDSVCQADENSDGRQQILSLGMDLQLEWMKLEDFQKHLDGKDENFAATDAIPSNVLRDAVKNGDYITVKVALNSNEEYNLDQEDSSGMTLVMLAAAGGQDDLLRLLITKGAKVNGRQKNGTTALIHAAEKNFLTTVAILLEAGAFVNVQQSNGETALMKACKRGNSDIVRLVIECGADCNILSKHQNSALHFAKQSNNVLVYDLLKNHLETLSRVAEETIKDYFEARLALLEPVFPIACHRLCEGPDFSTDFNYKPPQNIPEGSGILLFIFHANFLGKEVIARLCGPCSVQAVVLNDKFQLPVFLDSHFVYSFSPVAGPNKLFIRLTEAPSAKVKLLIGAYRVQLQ
Procedure, shortened: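 MPP8 (50 nM) was pre-bound to 50 nM biotinylated H3(1-18)K9me3 peptide in PBS pH 7.4 with 0.01% Tween-20. Compounds were then added for 30 min at room temperature, and complex disruption was read by AlphaScreen with streptavidin donor and nickel-chelate acceptor beads.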

[18] = target: D(1A) dopamine receptor (Homo sapiens) (UniProt P21728); experiment: HTS Assay for Allosteric Agonists of the Human D1 Dopamine Receptor: Primary Screen for Potentiators (AID 488982); further: 0% is about no effect
Procedure, shortened: as §1

[19] = Nrf2 qHTS screen for inhibitors: Validation (AID 493153; active means well fitted inhibition curve with a large enough effect in the main read-out, with a control signal flat, not every such curve was filed as active); conditions: Potency: luciferase luminescence; viability change: measured here: cytotoxicity max response
Procedure, shortened: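 Concentration-response on A549 ARE_Fluc reporter cells exposed 18-24 h at 37 C, 5% CO2. Cytotoxicity read first by CellTiter-Fluor fluorescence (Ex 405/Em 525), then Nrf2 inhibition by BugLite luminescence after 15 min.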

[20] = target: Chromobox protein homolog 1 (Homo sapiens) (UniProt P83916); experiment: qHTS Validation Assay for Inhibitors of HP1-beta Chromodomain Interactions with Methylated Histone Tails (AID 488953); further: nearly all actives have a fitted effect of over 50% in size; further: potency means the concentration at half of the fitted maximal effect
Chain of Chromobox protein homolog 1 (Homo sapiens) (P83916 whole entry, looked up): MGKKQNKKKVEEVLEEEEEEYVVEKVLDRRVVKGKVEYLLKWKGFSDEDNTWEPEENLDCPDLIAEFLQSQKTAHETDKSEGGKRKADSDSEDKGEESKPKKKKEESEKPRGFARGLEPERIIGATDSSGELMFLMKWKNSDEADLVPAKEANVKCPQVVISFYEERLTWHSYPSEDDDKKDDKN
Procedure, shortened: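 AlphaScreen proximity signal from streptavidin donor and nickel chelate acceptor beads (final 10 ug/mL) after 30 min dark incubation. Compounds had 30 min at room temperature with preformed complex of 50 nM HP1-beta and 50 nM b-H3(1-18)K9me3 in PBS pH 7.4 with 0.01% Tween-20.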

N#CC(C#N)=Cc1ccc(O)c(O)c1
active: Potency [1] 18.9 µM
inactive: outcome [2] | outcome [3] | Potency [4] | Potency [5] | Potency [6] | activation [7] 1.19% | outcome [8] | outcome [9] | Potency [10] | Potency [11] | Potency [12] | outcome [13] | outcome [14] | Potency [15]

CC1OC(C)OC(C)O1 (stereo not drawn)
inactive: outcome [16] | Potency [15]

CCN(CC)CCN1C(=O)CN=C(c2ccccc2F)c2cc(Cl)ccc21
inactive: outcome [16] | Potency [15]

O=c1[nH]cc(F)c(=O)[nH]1
inactive: Potency [1] | outcome [14]

CCn1cc(C(=O)O)c(=O)c2ccc(C)nc21
inactive: Potency [17] | outcome [3] | activation [7] 1.06% | outcome [9] | Potency [10] | outcome [14]

NP(N)(=O)NC(=O)c1ccc(F)cc1
inactive: outcome [16] | Potency [15]

CC[C@@H](CO)NC(=O)[C@@H]1C=C2c3cccc4[nH]cc(c34)C[C@H]2N(C)C1
inactive: outcome [2] | Potency [4] | Potency [18] | Potency [6] | Potency [19] | outcome [8] | Potency [12] | outcome [13] | outcome [14] | Potency [15]
-12.7%: viability change [19]
active: Potency [5] 0.447 µM

N[C@@H](Cc1ccc(N(CCCl)CCCl)cc1)C(=O)O
inactive: outcome [16]

CC12CC3CC(C)(C1)CC(N)(C3)C2
inactive: Potency [1] | outcome [14]

Clc1cccc(N2CCNCC2)c1
inactive: Potency [17] | outcome [3] | outcome [9] | Potency [10] | Potency [15]

CCOC(=O)C1(c2ccccc2)CCN(CCC(C#N)(c2ccccc2)c2ccccc2)CC1
inactive: outcome [16]

CC(=O)Nc1cc([As](=O)(O)O)ccc1O
inactive: outcome [16] | Potency [15]

CNCCC(Oc1ccc(C(F)(F)F)cc1)c1ccccc1 (stereo not drawn)
inactive: Potency [20] | outcome [14]

Cc1cccc(C)c1NC1=NCCCS1
inactive: Potency [17] | Potency [20] | outcome [2] | outcome [3] | Potency [4] | Potency [18] | Potency [5] | Potency [6] | activation [7] 0.688% | outcome [8] | outcome [9] | Potency [10] | Potency [11] | Potency [12] | outcome [13] | outcome [14] | Potency [15]

Cc1ccc(S(=O)(=O)N[C@@H](CCCCN)C(=O)CCl)cc1
active: Potency [15] 50.1 µM and 39.8 µM
inactive: Potency [17] | Potency [20] | outcome [2] | outcome [3] | Potency [4] | Potency [18] | Potency [5] | activation [7] -0.625% | outcome [9] | Potency [10] | Potency [11] | Potency [12] | outcome [13] | outcome [14]

CC(C)=CC1C(C(=O)OCc2cccc(Oc3ccccc3)c2)C1(C)C (stereo not drawn)
inactive: outcome [16]

CCOP(=S)(OCC)Oc1cc(C)nc(C(C)C)n1
inactive: outcome [16]

CCC(COC(=O)c1cc(OC)c(OC)c(OC)c1)(c1ccccc1)N(C)C (stereo not drawn)
inactive: outcome [16]

CC(C)C(=O)Nc1ccc([N+](=O)[O-])c(C(F)(F)F)c1
inactive: Potency [17] | Potency [20] | Potency [18] | outcome [14]

Cc1c2oc3c(C)ccc(C(=O)N[C@@H]4C(=O)N[C@H](C(C)C)C(=O)N5CCC[C@H]5C(=O)N(C)CC(=O)N(C)[C@@H](C(C)C)C(=O)O[C@@H]4C)c3nc-2c(C(=O)N[C@@H]2C(=O)N[C@H](C(C)C)C(=O)N3CCC[C@H]3C(=O)N(C)CC(=O)N(C)[C@@H](C(C)C)C(=O)O[C@@H]2C)c(N)c1=O (I: T[dV]P[Sar][NMeV] / II: T[dV]P[Sar][NMeV]; ester I:1-I:C, II:1-II:C; linker I:N-II:N via Actinocin(9to1))
inactive: outcome [16]

CC1NCCOC1c1ccccc1 (stereo not drawn)
inactive: outcome [16] | Potency [15]

OCCN1CCN(CCCN2c3ccccc3Sc3ccc(C(F)(F)F)cc32)CC1
inactive: Potency [18] | outcome [14]
active: Potency [20] 0.006 µM | Potency [15] 56.2 µM

CN(C)CCC=C1c2ccccc2CCc2ccccc21
inactive: Potency [17] | Potency [18] | outcome [14] | Potency [15]
active: Potency [5] 1.12 µM

CCN(C(C)=O)c1cccc(-c2ccnc3c(C#N)cnn23)c1
inactive: outcome [16] | Potency [15]

CN1CCN(C(=O)O[C@H]2c3nccnc3C(=O)N2c2ccc(Cl)cn2)CC1
inactive: outcome [16]
